Statin myotox sup: protects C2C12 myotubes from simvastatin toxicity; ATP luminescence, 48 h; scaled: DMSO 0, geranylgeraniol control 100; rescue of ATP level, % at 7.49 µM; hit rate 0.78% among 330,000; AID 602340;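 active means mean ATP rescue above about 67%, or every replicate alone reaching that limit, limit read from the data, passing the limit was not always enough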;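 further: myotubes were challenged with 10 µM simvastatin during compound exposure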
Wnt bcat act: Wnt/beta-catenin pathway activation; hit rate 1.2% among 300,000; Wnt/beta-catenin reporter cell assay, activator, plate reader; activation, % at 9.35 µM; in the data active means activation above about 30%, passing the limit was not always enough;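 further: 0% = neutral control wells and 100% = positive control wells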
LMP1 NFkB inh: reduces LMP1-driven NF-kappaB luciferase signal. hit rate 0.69% among 350,000. LMP1-induced NF-kappaB luciferase reporter cells, luminescence. inhibition, % at 12.5 µM; in the data active means inhibition above about 41%;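 further: 0% = neutral control wells and 100% = reference inhibitor control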
MITF TRPM1 HTS: MITF TRPM1 promoter activation in melanoma cells. activation, % at 12.5 µM. SK-MEL-5 TRPM1-promoter luciferase, 24 h; % of positive control, neutral wells = 0. AID 588334. hit rate 0.75% among 300,000;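 active means mean activation of at least 80% with every replicate also reaching 80%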;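 further: 0% = neutral control wells and 100% = parthenolide positive control wells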
TRPM1 prom inh: MITF TRPM1 promoter inhibition in SK-MEL-5 cells; inhibition, % at 12.5 µM; SK-MEL-5 TRPM1 promoter luciferase, 24 h; hit rate 0.83% among 330,000;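 active means mean inhibition across replicates of 60% or more, whatever share of single replicates reaches that level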
esBAF inh: blocks esBAF chromatin remodeling in mouse ES cells; reporter increase, % at 12.5 µM; hit rate 2% among 350,000; Bmi1-luciferase knock-in reporter, 24 h; 100% = twice the neutral-well signal; in the data active means activation above about 40%;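 further: 0% = median of the plate's neutral control wells and 100% = double that signal; a rise in the Bmi1 reporter signal indicates esBAF inhibition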
An asterisk follows results filed as active; ? = inconclusive; / = not tested or not shown. Sampled rows, rich in hits. Any-hit rate of the full collection: about 4%.

SMILES | Statin myotox sup | Wnt bcat act | LMP1 NFkB inh | MITF TRPM1 HTS | TRPM1 prom inh | esBAF inh
CC1(C)CC(=O)C2=C(C1)N(CCN1CCOCC1)C1=C(C(=O)CC(C)(C)C1)C2c1cccc(Cl)c1 | -8 | -2 | 5 | 0 | 0 | 2
C#CC(=O)N(c1ccc(OC)cc1OC)C(C(=O)NC1CCCC1)c1cccs1 (configuration not stated) | -366 | -10 | 21 | -101 | 101* | 49
O=C(Nc1cccnc1)c1cc(-c2ccc3c(c2)OCO3)on1 | -14 | / | -9 | 22 | -23 | 69*
O=C(O)c1[nH]c2ccccc2c1C(c1cc(Br)ccc1O)c1c(C(=O)O)[nH]c2ccccc12 | 7 | 0 | 0 | / | 7 | -5
COc1ccc(N/N=C(\C#N)C(=N)N2CCCCC2)cc1 | -18 | 23 | -21 | 57 | -56 | 65*
Cc1nn(CC(=O)NCCCN2CCC(Cc3ccccc3)CC2)c(=O)c2cc(-c3ccccc3)nn12 | -7 | -3 | -22 | -76 | ? | -7
Cc1nn(C)c(C)c1C(C)NC(=O)c1cc(COc2ccc(F)c(F)c2)on1 (configuration not stated) | -2 | 1 | -15 | 56 | -56 | 51*
C=CCc1ccccc1OCC(=O)O | / | 34* | -24 | -11 | 9 | /
CSc1ccccc1NC(=O)c1cc(-c2ccco2)on1 | 13 | 10 | -2 | 25 | -18 | 28
Cc1nn2c(-c3ccccc3)nnc2c2ccccc12 | 2 | / | -20 | / | -5 | 52*
COC(=O)c1ccc(CSc2nc3ccccc3s2)o1 | -5 | 3 | -30 | 63 | -71 | 47*
Cc1ccc(S(=O)(=O)N2CCCCC2)cc1NC(=O)Cn1ccc(C(F)(F)F)n1 | 8 | -2 | 2 | -11 | 12 | -16
CCO[C@@H]1OC(C(=O)N2CCN(Cc3ccccc3)CC2)=C[C@H](C)[C@H]1CCCO | 2 | -1 | -1 | 2 | 0 | 10
O=C(NCCSc1ccccc1)c1ccc(Br)cc1 | / | -4 | -36 | 29 | -24 | /
O=C(Nc1ccc2c(c1)OCO2)C1CCN(S(=O)(=O)Cc2ccccc2)CC1 | 9 | / | -1 | 0 | 1 | 9
CSc1oc(-c2ccc(F)cc2)nc1S(=O)(=O)c1ccccc1 | -7 | -3 | 3 | 11 | -17 | 9
CC(=O)c1ccc(NC(=O)C(C)OC(=O)c2ccc3c(c2)nc(C)n3-c2ccccc2)cc1 (configuration not stated) | / | -2 | -9 | -7 | 9 | /
NNC(=O)c1cc2ccccc2cc1O | / | / | 51* | -76 | 76* | /
CCOCCn1c(COc2ccccc2)nc2ccccc21 | 122* | / | 1 | 15 | -10 | -22
C=CCn1c(-c2ccc(OC)cc2)nc2ccccc21 | -6 | 7 | -4 | 19 | -17 | 41*
COc1ccc(-c2ocnc2C(=O)N2CCN(C(=O)C(c3ccccc3)c3ccccc3)CC2)cc1 | 23 | -3 | -4 | / | / | -2
Cc1ccc2c(COC(=O)c3ccccc3OC(F)F)cc(=O)oc2c1 | 3 | -2 | -18 | 69 | -69 | 48*
Cc1ccc2c(C)c(C(=O)Nc3c(C)n(C)n(-c4ccccc4)c3=O)oc2c1 | -9 | / | -1 | -16 | 18 | -2
Cc1c(C(=O)OCC(=O)N2CCCCC2C)oc2ccccc12 (configuration not stated) | 3 | 10 | -11 | 64 | -61 | 36
O=c1[nH]c2ccc(NS(=O)(=O)c3ccc(F)c(Cl)c3)cc2[nH]1 | 7 | 1 | -3 | -4 | 9 | -2
SMILES | Statin myotox sup | Wnt bcat act | LMP1 NFkB inh | MITF TRPM1 HTS | TRPM1 prom inh | esBAF inh
CN(C)c1ccnc2sc3c(NCC(O)CO)ncnc3c12 (configuration not stated) | / | -10 | 9 | 4 | -1 | /
CC(C)(C)NC(=O)C(c1cc2ccccc2o1)n1c(-c2ccc(-c3ccccc3)cc2)nc2ccccc21 (configuration not stated) | / | 51* | / | / | / | /
COc1cc(SC)ccc1C(=O)Nc1ncc(C)s1 | / | 0 | 74* | -64 | 65* | /
C[C@@H]1CN([C@@H](C)CO)C(=O)c2cc(NC(=O)Cc3ccccc3)ccc2O[C@H]1CN(C)Cc1ccc(Oc2ccccc2)cc1 | -23 | / | / | / | / | 5
COc1ccc(C)cc1S(=O)(=O)n1c([N+](=O)[O-])cnc1C | -3 | 1 | 4 | 7 | -5 | 1
C/C(=N\Nc1ccccn1)c1ccc(N2CCOCC2)cc1 | / | 29 | -29 | 58 | -51 | /
Cc1nnc(Sc2cc(NCCO)c([N+](=O)[O-])c3nonc23)s1 | / | -6 | -2 | -65 | 67* | /
O=C(CNS(=O)(=O)c1ccccc1)OCC(=O)c1cccc([N+](=O)[O-])c1 | / | / | -3 | 3 | -5 | /
COc1ccc(-c2nsc3c(N4CCCCC4C)ncnc23)cc1 (configuration not stated) | / | -8 | 73* | -86 | 86* | /
Cc1ccc(CNc2ccc3c(c2)ncn3C)cc1 | -2 | 41* | -14 | 79 | -87 | 70*
CN1CCc2c(sc(NC(=O)c3ccc([N+](=O)[O-])o3)c2C(N)=O)C1 | 18 | -1 | -3 | -85 | 86* | -43
CS(=O)(=O)N1CCc2cc(C(=O)N3CCOCC3)ccc21 | 98* | -2 | 1 | -1 | 5 | -5
O=C(Nc1ccccn1)Nc1ccccc1Cl | 4 | 11 | 12 | / | -31 | 53*
CC(C)(CNC(=O)c1ccc(Br)o1)N1CCOCC1 | -2 | 0 | 1 | -7 | 8 | -6
CCN(CC)CCCCNc1ncc2cc(-c3cc(OC)cc(OC)c3)c(NC(=O)NC(C)(C)C)nc2n1 | -41 | -12 | 30 | -72 | 73* | 6
O=C(Nc1ccc2c(c1)OCCO2)c1ccc(CN2CCOCC2)cc1 | -31 | / | -11 | 51 | -49 | 56*
Cc1ccc(-n2nnnc2Sc2nc([N+](=O)[O-])nn2C)c(C)c1 | 12 | / | -1 | -64 | 73* | 2
CCc1ccc(-c2cn3nc(C)c(C)nc3n2)cc1 | -17 | / | 84* | / | 77* | -80
Cc1ccc(-n2nc(C(=O)c3ccccc3)n3c(=O)cc(-c4ccccc4)nc23)cc1 | -5 | / | -1 | 4 | -4 | 84*
CC(C)(C)c1csc(NC(=O)C2COc3ccccc3O2)n1 (configuration not stated) | 3 | 0 | -31 | 66 | -64 | 55*
CSc1ccccc1OCc1cc(C(=O)NC(C)Cc2cccc(C)n2)no1 (configuration not stated) | / | 12 | -2 | 11 | -14 | /
Sc1oc(-c2ccccc2)cc1C=Nc1ccccc1 | -22 | / | -13 | 23 | -22 | 85*
O=C(CCCOc1ccccc1)NCCc1nc2ccccc2[nH]1 | 6 | -1 | -5 | -17 | 14 | 2
O=C(Cn1cnc2cc([N+](=O)[O-])ccc2c1=O)Nc1cccc(S(=O)(=O)N2CCOCC2)c1 | / | -2 | -1 | -7 | 5 | /
COc1ccccc1NC(=O)c1cc2ccc(O)cc2o/c1=N\O | 69* | / | -13 | 37 | -34 | 26

Screens from PubChem BioAssay.
